POLH inh – DNA polymerase eta (human) inhibition. Q9Y253. recombinant Pol eta, fluorescent DNA replication assay. Potency, µM (doses to about 114 µM), for inactives: at the top dose activity change, negative = inhibition, actives largely listed as inhibitors. 1.2% of 390,000 active; also: potency is read from the fitted curve at half-maximal effect; % is scaled to controls: 0 for no effect and ±100 for the full control effect
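Pol eta (10 nM) was preincubated with compounds for 15 min at room temperature, after which fluorescent replication substrate (50 nM final) was added to start the reaction. Fluorescence was read kinetically at 0 and 10 min.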
FEN1 inhibitor – inhibitors of human flap endonuclease 1; Recombinant FEN1 flap cleavage, fluorescence, 15 min; Potency, µM (doses to about 114 µM), without a hit: at the highest dose activity change, negative = inhibition, usual class: inhibitors; 0.35% of 390,000 active; also: potency is read from the fitted curve at half-maximal effect; % is scaled to controls: 0 for no effect and ±100 for the full control effect; nearly all actives have a fitted effect of over 65% in size
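Reaction started by adding substrate (50 nM final) to 10 nM enzyme after 15 min room-temperature compound preincubation. Reads at 0 and 15 min, with data normalized and fitted to a four-parameter Hill equation.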
Pol beta inh – inhibitors of human DNA polymerase beta. Pol beta primer extension/strand displacement, fluorescence kinetic. 1.3% of 340,000 active. P06746. Potency, µM (highest dose often 114 µM), for inactives: at the top dose activity change, negative = inhibition, actives largely listed as inhibitors. AID 485314; also: potency is read from the fitted curve at half-maximal effect; % is scaled to controls: 0 for no effect and ±100 for the full control effect
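10 nM enzyme + cpd, 15 min RT; start with substrate 50 nM final; read 0 min and after 10 min RT. Corrected, normalized data; 4-parameter Hill curve fit.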
POLK inh – blocks human DNA polymerase kappa activity; Q9UBT6; 0.53% of 400,000 active; purified Pol kappa, fluorescent DNA synthesis assay, 10 min; Potency, µM (titrated, usually from 107 µM), without a hit: top-dose activity, negative = inhibition, usual class: inhibitors; also: potency is read from the fitted curve at half-maximal effect; % is scaled to controls: 0 for no effect and ±100 for the full control effect
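Here, compound and 10 nM enzyme are combined for 15 min at room temperature; adding 50 nM substrate (final) starts DNA synthesis, tracked by fluorescence at 0 and 10 min against buffer-only wells.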
PI5P4K alpha inh – inhibitors of human PI5P4K alpha; P48426; PI5P4Kalpha enzyme, ADP-Glo luminescence, 60 min; active compounds read low; 1.2% of 330,000 active; max response, %; active = max response of -50% or lower; inconclusive = between -30% and -50%; inactive = -30% or higher; also: value at the top dose of about 77 µM; % is scaled to controls: 0 for no effect and ±100 for the full control effect
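ADP-Glo luminescence end-point read after a 60 min room-temperature kinase reaction of PI5P4Kalpha plus substrate, initiated with ATP at 5 microM final. Buffer: 0.038 M HEPES pH 7.4, EGTA, 0.1% CHAPS, 5% DMSO.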
Pol iota inh – blocks human DNA polymerase iota activity; 1% of 390,000 active; Potency, µM (top dose mostly 115 µM), inactives show top-dose activity, negative = inhibition, most hits filed as inhibitors; AID 588590; Pol iota fluorescent replication assay, 10 min; also: potency is read from the fitted curve at half-maximal effect
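Pol iota at 10 nM preincubated 15 min with compounds at room temperature; reaction started with fluorescent substrate, 50 nM final. Fluorescence read kinetically at 0 and 10 min; buffer-only wells as negative control.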
PGK validate – validation of Trypanosoma brucei phosphoglycerate kinase inhibitors; shares compounds with POLK inh; TbPGK coupled GAPDH assay, Kinase-Glo luminescence; Potency, µM (titrated, usually from 57.5 µM), inactives show at the highest dose activity change, negative = inhibition, actives largely listed as inhibitors; 79% of 500 active; AID 686980; also: potency is read from the fitted curve at half-maximal effect; % is scaled to controls: 0 for no effect and ±100 for the full control effect; nearly all actives have a fitted effect of over 65% in size
Pol iota confirm – Confirm cherry-picked inhibitors of human polymerase iota; shares compounds with POLK inh; Pol iota primer extension, TAMRA/BHQ fluorescence; Potency, µM, actives largely listed as inhibitors; 77% of 1,500 active; AID 720496; also: potency is read from the fitted curve at half-maximal effect
Starred values were filed as active, the others as inactive; ? = inconclusive; . = no result shown; [ ] = dose if it differs, or a comment. Compounds with a hit are over-represented: about 2.8% of the library has one in this group of screens. Unless noted, calls follow the shape of the dose curve; as a rule, active = well fitted curve in the direction sought with a large enough effect; inconclusive = small, poorly fitted or top-dose-only effect, or another doubt; inactive = no such curve, though single readings can be large; an effect the other way counts as inactive or inconclusive.

SMILES	POLH inh	FEN1 inhibitor	Pol beta inh	POLK inh	PI5P4K alpha inh	Pol iota inh	Pol iota confirm	others
CCOc1ccc(-c2c(C(=O)N/N=C/c3cccnc3)nnn2-c2nonc2N)cc1	?	-6%	?	?	2	22µM*	?
O=C(NC(=S)N1CCN(C/C=C/c2ccccc2)CC1)c1ccc(Cl)nc1	-4%	20%	52%	-2%	-1	23%	.
Cc1nc2cc(-c3ccccc3)sc2c(=O)n1N	4%	-17%	11%	-5%	-72*	38%	.	PGK validate=8.2µM*
Cc1ccc(C(=O)O/N=C(\N)c2nonc2N)cc1	-20%	6%	1%	-1%	-9	142%	.	PGK validate=23µM*
COc1ccc(/C=C/c2nc3ccccc3n2C)cc1	-1%	-15%	0%	-14%	-62*	139%	.	PGK validate=4.1µM*
C/C(=N/OC(=O)c1ccc(C)cc1)c1cccs1	-2%	-9%	-12%	-11%	-25	10%	.	PGK validate=10µM*
CN(C)C(=O)CSc1ncnc2scc(-c3ccccc3)c12	-19%	-5%	-2%	-3%	0	110%	.
O=C(CSc1nnc(COc2ccccc2Cl)o1)NC(=O)NCc1ccco1	50µM*	-11%	14µM*	?	-75*	40µM*	67*
COc1cccc(NC(=O)c2cc(-c3ccc(OC)cc3OC)nc3ccccc23)c1	?	-17%	.	-1%	1	-6%	.
Cc1ccc(-c2nc3ccccc3o2)cc1NC(=S)NC(=O)/C=C/c1ccco1	22µM*	-8%	40µM*	-18%	?	?	?
Cc1ccc(NC(=O)c2c(C)oc3ccc(O)c(CN4CCCCCC4)c23)cc1	9%	2%	-19%	-5%	.	11%	.
CNc1ccc(/C=C(\CCC(=O)O)c2nc3ccccc3s2)cc1[N+](=O)[O-]	13µM*	-9%	32µM*	-15%	-18	-1%	42*
O=C(Cn1c2ncccc2c(=O)n1-c1ccccc1)Nc1cccc(C(F)(F)F)c1	-19%	-20%	?	-26%	.	-8%	.
Clc1ccc(COc2cccc(CNCc3ccncc3)c2)cc1	-27%	0%	-1%	-5%	8	83%	.
COc1cccc(NC(=O)CSc2nnc3[nH]c(=O)cc(-c4ccccc4)n23)c1	11%	-16%	-15%	3%[60.1 µM]	.	?	.
c1ccc(-c2csc3ncnc(NCCCN4CCOCC4)c23)cc1	-5%	9%	4%	3%	4	16%	.
CO/N=C(/C(=O)N[C@@H]1C(=O)N2C(C(=O)O)=C(CSc3nc(C)c(CC(=O)O)s3)CS[C@H]12)c1csc(N)n1	.	.	.	-3%[19.4 µM]	.	.	.
Cn1c(=O)c(-c2ccc(F)cc2)nc2cnc(OCc3ccccc3)nc21	.	.	.	-5%[60.1 µM]	.	.	.
CCOc1ccc(/C=N/NC(=O)c2cc3c(OC)cccc3[nH]2)cc1	?	?	50µM*	-37%	0	25µM*	?
Cc1ccc(S(=O)(=O)NCc2ccc(C(=O)NCCc3ccc(S(N)(=O)=O)cc3)cc2)cc1	?	-2%	?	-13%	1	32µM*	?
CCOc1ccc(-c2nnc(SCC(=O)NCCC(C)C)nc2-c2ccc(OCC)c(OC)c2)cc1OC	-13%	1%	6%	-6%[60.1 µM]	.	10%	.
Cc1ccc(C(=O)O/N=C(\N)c2ccccn2)cc1	-8%	-14%	-2%	-9%	-55*	30%	.	PGK validate=6.5µM*
O=C1NC(=Nc2ccccc2)S/C1=C\c1ccccc1	-12%	4%	-1%	-9%	-8	9%	.

Compound activity deposited in PubChem by National Center for Advancing Translational Sciences (NCATS).
